The panel holds about 83,000 compounds, 20% with a hit somewhere; the sample as a whole holds those more often.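 Interpretation: 100, growth as untreated; towards 0, rising growth inhibition; 0, no net growth; 0 to -100, cell death. Compounds scoring below 10 were considered active.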 The source made the active and inactive calls.
Tests used:
Experiment in all cases: NCI-60 one-dose screen, 48 h (100 = growth as untreated, 0 = no growth, -100 = all killed)
Settings in all cases: 10 µM
[1] = system: HCT-15 colon
[2] = system: SNB-75 CNS
[3] = system: SNB-19 CNS
[4] = system: U251 CNS
[5] = system: PC-3 prostate
[6] = system: SK-MEL-5 melanoma
[7] = system: UACC-62 melanoma
[8] = system: LOX IMVI melanoma
[9] = system: SK-MEL-28 melanoma

Measured: growth

O=C(NO)c1ccc(CNC(=O)[C@H]2Cc3c([nH]c4ccccc34)[C@H](c3ccc(Cl)cc3)N2)cc1
active: [4] -4.01% | [6] -70.8% | [7] -49.8% | [8] -88.4% | [9] 1.81%
inactive: [1] 30.5% | [2] 39.6% | [3] 15.5% | [5] 21.4%

Nc1nnc(-c2c[nH]c3ccc(F)cc23)c(-c2c[nH]c3ncccc23)n1
inactive: [1] 69.3% | [2] 29.1% | [3] 33.9% | [4] 37.6% | [5] 67.5% | [6] 63.7% | [7] 51.7% | [9] 71.3%

CCC(C)S(=O)(=O)c1oc(-c2ccc(C)cc2)nc1S(=O)(=O)c1ccccc1 (centres undefined)
active: [1] -72.2% | [2] 3.57% | [3] 0.128% | [4] -95.9% | [5] -60.5% | [6] -86.5% | [7] -94.2% | [8] -94% | [9] -99.8%

N#Cc1ccc(-c2nn(-c3ccc(C(=O)O)cc3)cc2CNc2cc(Cl)cc(Cl)c2)cc1
inactive: [1] 25.6% | [2] 78.5% | [3] 55.8% | [4] 32.8% | [5] 33.6% | [6] 23.9% | [7] 28.5% | [9] 18.1%
active: [8] 7.12%

CN1CCN(Cc2ccc(C(=O)Nc3cccc(Nc4ccc5cc(O)ccc5n4)c3)cc2C(F)(F)F)CC1
active: [1] -81% | [2] -11.4% | [3] -54% | [4] -65% | [5] -22.9% | [6] -99.7% | [7] -90.1% | [8] -93.5% | [9] -91.9%

COc1ccc(C(=O)NC(=S)N2CCN(c3ncnc4c3cnn4-c3ccccc3)CC2)cc1
inactive: [1] 42.7% | [2] 31.7% | [3] 10.2% | [4] 55.1% | [5] 59% | [6] 71.6% | [7] 40.8% | [8] 62.3% | [9] 50%

COc1ccc(N(C)c2cc(C#N)nc3ccccc23)cc1/C=C/C(=O)NO
active: [1] -59.4% | [2] -24.6% | [3] -44.5% | [4] -51% | [5] -9.99% | [6] -67.5% | [7] -72.2% | [8] -97.6% | [9] -73.8%

COc1ccc([C@H]2C(C(=O)c3ccc(Cl)cc3)C3(N[C@@H]2c2ccccc2)C(=O)Nc2ccc(Cl)cc23)cc1 (some centres undefined)
active: [1] -23% | [4] -33.9% | [6] 4.07% | [7] -63.1% | [8] -100% | [9] 4.54%
inactive: [2] 35.8% | [3] 16% | [5] 18.1%

CCCCCCCCCCCCCCCCCCCC(=O)NCCc1c[nH]c2ccc(O)cc12
inactive: [1] 96.2% | [2] 129% | [3] 104% | [4] 99% | [5] 73.4% | [6] 110% | [7] 99.7% | [8] 76.7% | [9] 106%

C#CCNC(=O)CCC(=O)OC[C@]12CC[C@@H](C(=C)C)[C@@H]1C1CC[C@@H]3[C@@]4(C)CCCNC(C)(C)[C@@H]4CC[C@@]3(C)[C@]1(C)CC2 (some centres undefined)
active: [1] -64.9% | [4] -74.2% | [5] -20.3% | [6] -100% | [7] -42.8% | [8] -100% | [9] -98.5%
inactive: [2] 98.8% | [3] 34%

— PubChem BioAssay (NCI)
